Laboratory results as given in PubChem BioAssay (NCI).
Compounds without any hit were thinned out: in the full panel of roughly 83,000, 20% have a hit.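 The test compound was applied at a single concentration to cells in 96-well plates for 48 hours, and percent growth was recorded.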 Unmarked numbers belong to inactive results. Active and inactive are the calls of the source. Rule for the calls: active = growth percent below 10; inactive = the rest.

System: MCF7 breast
Assay: NCI-60 one-dose screen, 48 h (100 = growth as untreated, 0 = no growth, -100 = all killed)
Details: 10 µM unless noted

Row | SMILES | growth
1 | Cc1ccc(-n2c(-c3cc4ccccc4nc3Cl)noc2=O)cc1 | 64.5%
2 | Cc1ccc(/C=C/c2n(Cc3ccc4ccccc4c3)c3ccccc3[n+]2Cc2ccc3ccccc3c2)cc1 | -78.3% (active)
3 | Brc1ccc(-c2n(Cc3ccc4ccccc4c3)c(-c3ccccc3)c(-c3ccccc3)[n+]2Cc2ccc3ccccc3c2)cc1 | -69.8% (active)
4 | CCOC(=O)C(N=Nc1ccc(S(=O)(=O)N=C(N)N)cc1)C(C)=O (configuration not stated) | 97.9%
5 | COc1ccc2[nH]cc(-c3nc(N)nnc3-c3cn(C)c4ncccc34)c2c1 | 25.6%
6 | CC(/C=C1\SC(=S)N(CCCC(=O)NC(CC(C)C)C(=O)O)C1=O)=C\c1ccccc1 (configuration not stated) | 82.1%

System: HCT-116 colon
Assay: as above
Details: 10 µM unless noted

Row | SMILES | growth
7 | C#CCOc1cc(N(CC)CC)ccc1C(C(=O)NC(C)(C)C)N(C(=O)C1CCc2cc(F)ccc2O1)c1ccc(F)c(Cl)c1 (configuration not stated) | 38.2%
8 | COc1cc2c(c(OC)c1OC)C(=O)CC(c1cccc(NC(=O)c3cc(NC(=O)[C@@H](N)CO)ccc3C)c1)O2 (some centres not stated) | 116%
9 | O=C(O)Cn1c(O)c(/C=C2/C=c3cc4c(cc3=NC2=O)OCCO4)sc1=S | 103%
10 | CC(C)CSc1nc(NCCc2c[nH]c3ccccc23)c(C#N)c(-c2ccc(Cl)cc2)n1 | 19.5%
11 | C=C1CCC2C3(C)COC(c4ccccc4)OC3CCC2(C)C1CC(Sc1ccccc1)C1=CCOC1=O (configuration not stated) | 4.36% (active)
12 | O=C1c2c(c3c4cc(F)ccc4oc3c3[nH]c4ccc(Br)cc4c23)C(=O)N1O | 34.5%
13 | C#C[C@]1(O)CC[C@H]2[C@@H]3CC=C4c5sc(-c6ccc(O)c(O)c6)nc5CC[C@]4(C)[C@H]3CC[C@@]21C | -88.8% (active)
14 | COc1ccc(N2N=C(c3ccc4c(c3)OCO4)CC2c2cccc(NC(=O)CCCNS(=O)(=O)c3ccc(F)cc3)c2)cc1 (configuration not stated) | 49.9%
15 | CN(C)CCn1c2ccccc2c2nc3cc(C(F)(F)F)ccc3nc21 | 16.8%
16 | O=C(COc1ccc(NC(=O)Nc2ccc(Cl)c(Cl)c2)cc1)N=Nc1c(O)[nH]c2ccccc12 | -1.24% (active)
17 | CC1(C)CC[C@]2(C(=O)O)CC[C@]3(C)C(=CCC4[C@@]5(C)C[C@@H](O)[C@@H]6OC(c7cccc(Br)c7)OC[C@@]6(C)C5CC[C@]43C)C2C1 (some centres not stated) | 10.8%
18 | CCN1C(=O)N(CC)C2NNC(Sc3c(C(=O)O)c4ccccc4n(C4CCCC4)c3=O)=NC21 (configuration not stated) | 4.07% (active)
19 | O=c1[nH]c2ccccc2cc1CSc1cccc(Nc2nccc(-c3ccc4ccccc4c3)n2)c1 | 79.7%
20 | O=C(c1ccc(OCCN2CCOCC2)cc1)C1[C@H](c2ccc(Cl)cc2)[C@@H](c2ccccc2)NC12C(=O)Nc1ccc(Cl)cc12 (some centres not stated) | 11.5%
21 | CCN(CC)c1ccc(/C=N/Nc2nc(-c3ccc(Br)cc3)cs2)c(O)c1 | 18.3%
22 | CCCCSc1nc(NCCc2c[nH]c3ccccc23)c(C#N)c(-c2ccc(F)cc2)n1 | 26.5%
23 | COc1ccc(NC(=O)[C@@H](N)Cc2ccccc2)cc1C(=O)Nc1cccc(C2CC(=O)c3c(cc(OC)c(OC)c3OC)O2)c1 (some centres not stated) | 45.2%
24 | Cc1cccc(NC(=O)CN2CCN(c3ncnc4c3cnn4-c3ccccc3)CC2)c1 | 58.6%
25 | COc1ccc(NC(=O)[C@H](CO)NC(=O)OC(C)(C)C)cc1C(=O)Nc1cccc(C2CC(=O)c3c(cc(OC)c(OC)c3OC)O2)c1 (some centres not stated) | 32.3%
26 | Cc1ccc(-c2nc(C#N)c(S(=O)(=O)N3CCN(S(=O)(=O)c4ccc(Cl)cc4)CC3)o2)cc1 | 84.9%
27 | Cc1ccc(-c2nc(Nc3ccccc3S(N)(=O)=O)c3ccccc3n2)cc1 | 40%
28 | Cc1ccc(C(=O)C(c2c[nH]c3ccccc23)c2c[nH]c3ccccc23)cc1 | -62.3% (active)
29 | COC(=O)/C=C/c1cccc2c1C(=O)NC(C)(c1cc3ccccc3oc1=O)N2 (configuration not stated) | 44.6%
30 | O=C(/C=C/c1ccc(O)c(O)c1)NC1CCOC1O (configuration not stated) | 103%
31 | CC1(C)CC[C@]2(C(=O)O)CC[C@]3(C)C(=CCC4[C@@]5(C)C[C@@H](O)[C@@H]6OC(c7ccccc7Br)OC[C@@]6(C)C5CC[C@]43C)C2C1 (some centres not stated) | 6.88% (active)
32 | C/C(=N\N=C1/C(=O)Nc2ccccc21)c1ccc2c(c1)Nc1ccccc1S2 | 16.2%
